These results are taken from PubChem BioAssay AID1053117 (Broad Institute, 2014).

Potency and affinity values are given separately. The source made the active and inactive calls.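 The calls were made as follows: active = compounds lowering cell ATP signal with a fitted half-effect dose at most twice the top valid dose; inconclusive = flat curve with 30 to 70% signal loss, or bad fit; inactive = wrong direction, flat within 30%, or weaker than limit.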

The assay in a line: viability loss in HEK293 kidney cells – cell-based, cherry-picks, set 5, cytotoxicity control, dose response (AID 1053117).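 Also: more negative means greater loss of ATP signal and more cytotoxicity.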 Particulars: HEK293T viability, CellTiter-Glo ATP luminescence, 72 h; series mostly up to 26 µM. A general note: In ATP-based viability assays light output follows the ATP content of the culture.
Consider `C[C@H](O)C#Cc1ccc2c(c1)O[C@H](CN(C)C)[C@H](C)CN([C@H](C)CO)S2(=O)=O`, for which the molecule was classed as inactive.

Consider `O=C(Nc1ccccc1F)N1C[C@H]2[C@@H](c3ccccc31)[C@@H](CO)N2C(=O)C1CC1`, for which the outcome was inactive. Consider `O=C(c1cccnc1)N1C[C@@H]2[C@H](c3ccccc31)[C@H](CO)N2CC1CCCC1`, for which the molecule was classed as inactive. For the molecule `CCOc1ccccc1NC(=O)c1c(NC(=O)CCC(=O)O)sc2c1CCCCC2`, the result was inactive. Next, `O=C(CCNS(=O)(=O)c1cccc2nonc12)NC1CCCc2ccccc21` (stereo not drawn): “inactive”. As for `COCC(=O)Nc1ccc2c(c1)C(=O)N(C)[C@H]1CC[C@H](CC(=O)NCc3ccccc3Cl)O[C@@H]1CO2`, the outcome was inactive. In the case of `Cc1c(NC(=O)c2ccc3nsnc3c2)cccc1[N+](=O)[O-]`, the molecule was classed as inactive. As for `N#C[C@@H]1[C@H](c2ccccc2C2=CCCCC2)[C@@H](CO)N1S(=O)(=O)c1ccccc1`, the outcome was inactive. Next, `COc1ccc([N+](=O)[O-])cc1NS(=O)(=O)c1ccc(C(=O)N2CCCC2)cc1`: “inactive”; `Cc1ccc([N+](=O)[O-])cc1NC(=O)CN(C(=O)c1ccccc1Cl)C1CCCCC1`: “inactive”. Next, `C[C@@H]1CN([C@H](C)CO)C(=O)c2cc(NC(=O)CCCN(C)C)ccc2O[C@@H]1CN(C)Cc1ccc(-c2ccccc2)cc1`: “inactive”. As for `Cc1ccn2cc(-c3ccc(NC(=O)c4ccco4)cc3)nc2c1`, the entry is “inactive”; as for `N#C[C@H]1[C@@H](c2ccccc2C2=CCCCC2)[C@@H](CO)N1S(=O)(=O)c1ccccc1`, “inactive”. For the molecule `CCC(C)(C)NC(=O)C(OC(=O)c1ccco1)c1ccccc1OC` (stereo not drawn), the result was inactive. As for `COC(=O)C[C@@H]1CC[C@H]2[C@H](COc3ccc(NC(=O)Cc4cccs4)cc3C(=O)N2C)O1`, the entry is “inactive”. Next, `C[C@H](CO)N1C[C@H](C)[C@@H](CN(C)Cc2ccccc2)Oc2ncc(-c3ccccc3)cc2C1=O`: “inactive”; `Cc1cc(C)n2ncc(C(=O)NCc3ccc(Cl)cc3)c2n1`: “inactive”; `S=C(NCC1CCCO1)Nc1ccc(Cl)cc1Cl` (stereo not drawn): “inactive”. Next, `COCC(C)n1c(SCc2nc(N)nc(Nc3ccccc3C)n2)nc2ccccc2c1=O` (stereo not drawn): “inactive”.

Regarding `C[C@@H]1CN([C@@H](C)CO)C(=O)c2cc(-c3ccccc3)cnc2O[C@@H]1CN(C)Cc1ccccc1`, the outcome was inactive. As for `N#Cc1ccc(-c2ccc3c(c2)[C@@H]2[C@@H](CCN2S(=O)(=O)c2ccccc2F)[C@H](CO)N3)cc1`, the entry is “inactive”; as for `CCN1CCN(C(c2ccccc2)c2nnnn2Cc2ccccc2)CC1` (stereo not drawn), “inactive”; as for `C[C@H](CO)N1C[C@H](C)[C@H](CN(C)Cc2ccc(-c3ccccc3)cc2)Oc2ccc(NC(=O)C3CCCCC3)cc2C1=O`, “inactive”. As for `CCN(Cc1ccncc1)C(=O)c1ccc2c(c1)S(=O)(=O)c1ccccc1C2=O`, the entry is “inactive”; as for `Cc1ccc(CS(=O)Cc2ccc(C(=O)NC3CCCC(C)C3C)o2)cc1` (stereo not drawn), “inactive”; as for `COCC(=O)Nc1ccc2c(c1)C(=O)N(C)[C@@H]1CC[C@@H](CC(=O)NCc3ccccc3Cl)O[C@H]1CO2`, “inactive”. Next, `O=C(CN1CCCC1)Nc1ccc(Oc2ccc(NC(=O)CN3CCCC3)cc2)cc1`: “inactive”; `COc1ccc(C)cc1N(CC(=O)Nc1cccc(N(C)S(C)(=O)=O)c1)S(C)(=O)=O`: “inactive”; `CCc1nc2c(OCCc3cccc(OC)c3)cccn2c1N(C)C(=O)c1ccc(C)cc1`: “inactive”.

Turning to `Cc1ccc(N(CC(=O)NCc2ccco2)S(=O)(=O)c2ccccc2)cc1`, the molecule was classed as inactive. As for `CN1c2ccc(-c3ccccc3)cc2[C@H]2[C@H](CCN2C(=O)CN2CCOCC2)[C@H]1CO`, the entry is “inactive”; as for `CCCCOc1ccc(C(C)NC(=O)C2CCCN(S(=O)(=O)CCC)C2)cc1` (stereo not drawn), “inactive”; as for `CCOC(=O)c1nnn(-c2ccc(OC)cc2)c1N`, “inactive”.
